The campaign covered roughly 300,000 compounds. About 3,200 (1.1%) were called active. The sample holds actives, similar compounds and a random draw of the others, so the mix is not that of the screen. Values without a mark were called inactive. Cut-off read from the data, not from the text of the source: active = inhibition above about 75%; inconclusive = no clear call, values can overlap the other calls; inactive = below that; tested in HMLE shEcad cells.
Assay: cancer stem cell viability inhibitors, primary screen, luminescence (AID 2717)
Settings: cancer stem cell-like cells viability, at 7.5 µM, active compounds read high

Structure (SMILES)	inhibition
CCc1ccc(-c2nn(-c3ccccc3C)cc2C(=O)N2CCN(C3CCS(=O)(=O)C3)CC2)cc1 (centres undefined)	-16.1%
Cc1ccc(NC(=O)C(C)Sc2nnc(C3CC3)n2C2CC2)cc1S(=O)(=O)N1CCOCC1 (centres undefined)	-10.2%
CC(Sc1ccccc1F)C(=O)Nc1cccc(S(=O)(=O)N2CCOCC2)c1 (centres undefined)	-6.48%
c1cncc(-c2nnc3n2C2(CCCCC2)Cc2ccccc2-3)c1	2.64%
Cc1ccccc1NC(=O)CSC(=O)c1ccccc1	-3.3%
CCN(C(=O)COC(=O)c1ccccc1O)c1cccc2ccccc12	-18.3%
O=S(=O)(Nc1ncnc2sccc12)c1cccc(F)c1	-7.13%
CN(Cc1ccccc1)C(=O)COC(=O)/C=C/c1ccc2c(c1)OCO2	-12%
Cc1cccc(NC(=O)c2sc(-c3ccccc3)nc2-c2ccc([N+](=O)[O-])cc2)c1	12.3%
O=c1cc(N2CCCCC2)c(-c2ccccc2)nn1Cc1cccc(F)c1	76.4% (active)
CCc1cc2c(N3CCN(c4nnc(CC)s4)CC3)ncnc2s1	1.61%
O=C1N[C@@H](c2ccccc2)COC(=O)[C@H](Cc2ccc(F)cc2)C/C=C\C[C@@H]1CC(=O)N(CCO)Cc1ccccc1	9.15%
O=C(CCCOc1ccccc1)NNC(=O)c1ccc(Cl)cc1	-7.46%
COc1ccccc1-c1sc2ccccc2c1C#CC1(O)CCCCC1	105% (active)
O=C(NC(Nc1nc2ccc([N+](=O)[O-])cc2s1)(C(F)(F)F)C(F)(F)F)c1ccccc1	98.4% (active)
CCc1nc2sc(C(=O)O)c(N)c2c2c1CCCC2	5.22%
CCCCOC(=O)Cn1c(=N)n(CCN(CC)CC)c2ccccc21	0.539%
COc1ccc(-n2nnnc2-c2nc3ccccc3s2)cc1	10.3%
O=C(COC(=O)CSc1ccccc1)Nc1ccc(F)cc1F	-0.0328%
Cc1c(C(=O)Nc2cccc(S(=O)(=O)N3CCOCC3)c2)oc2ccccc12	-11%
COc1ccc(C(=O)C(C)OC(=O)c2cccc(S(=O)(=O)Nc3c(C)n(C)n(-c4ccccc4)c3=O)c2)cc1 (centres undefined)	-12.3%
CCN(CC)S(=O)(=O)c1ccc(N2CCOCC2)c(NC(=O)C(C)Oc2ccc(F)cc2)c1 (centres undefined)	-11.2%
CCOc1ncccc1C(=O)Nc1ccc2c(c1)OCCO2	-12.8%
CCOC(=O)/C(C#N)=C/c1cn(CCC(=O)O)nc1-c1ccc(Br)cc1	-7.96%

— PubChem BioAssay AID2717 (Broad Institute, 2010)
